Reference: the supplement of paper PMC10849652
Targets with a hit are over-represented here; the source holds about 8,800 in all. About 0.5% of all pairs of compound and target were hits. A number with no mark means an inactive call.

Assays:
Assay in all cases: log2 fold change, soluble protein after heating vs DMSO (PISA); higher = thermal stabilisation; K562 lysate, 10 uM; active = over 0.2 and 3.5 SD of the protein, either way, in both replicates (recomputed)
vemurafenib = compound: CCCS(=O)(=O)Nc1ccc(F)c(C(=O)c2c[nH]c3ncc(-c4ccc(Cl)cc4)cc23)c1F [vemurafenib]
How it was run: (§1)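 Log-two fold change in thermal stability relative to solvent controls is reported from duplicates. For each sample, crude K562 extract from dounce-homogenised pellets in PBS pH 7.4 with 1 mM MgCl2, at 1 mg/mL protein, was treated with 10 μM compound for 30 min. Aliquots heated for 3 min across 48°C-58°C were pooled, brought to 0.5% NP-40 at 4°C and cleared at 21,000xg for 90 min. The supernatant was quantified by TMTpro 16plex LC-MS/MS with channel sums equalised.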

[1] = compound: CCCS(=O)(=O)Nc1ccc(F)c(C(=O)c2c[nH]c3ncc(Cl)cc23)c1F
How it was run: as §1

barasertib = compound: CCN(CCCOc1ccc2c(Nc3cc(CC(=O)Nc4cccc(F)c4)[nH]n3)ncnc2c1)CCOP(=O)(O)O [barasertib]
How it was run: as §1

[2] = compound: CC[C@@H]1C(=O)N(C)c2cnc(Nc3ccc(C(=O)NC4CCN(C)CC4)cc3OC)nc2N1C1CCCC1
How it was run: as §1

volasertib = compound: CC[C@@H]1C(=O)N(C)c2cnc(Nc3ccc(C(=O)N[C@H]4CC[C@H](N5CCN(CC6CC6)CC5)CC4)cc3OC)nc2N1C(C)C [volasertib]
How it was run: as §1

[3] = compound: CCn1c(C(=O)N(C2CC2)C2CC2)cc2c3c(ncn3C)c(Nc3cc(C)n(C)n3)nc21
How it was run: as §1

[4] = compound: CCn1cc(-c2ccnc3[nH]c(-c4cccc(CN(C)C)c4)cc23)c(-c2ccc(NC(=O)N(C)C)cc2)n1
How it was run: as §1

[5] = compound: CN1CCC(CNc2ccc3ncc(-c4cccc(OC(F)(F)F)c4)n3n2)CC1
How it was run: as §1

saracatinib = compound: CN1CCN(CCOc2cc(OC3CCOCC3)c3c(Nc4c(Cl)ccc5c4OCO5)ncnc3c2)CC1 [saracatinib]
How it was run: as §1

sotrastaurin = compound: CN1CCN(c2nc(C3=C(c4c[nH]c5ccccc45)C(=O)NC3=O)c3ccccc3n2)CC1 [sotrastaurin]
How it was run: as §1

Sequence of UniProt P13667 (P13667 whole entry, looked up): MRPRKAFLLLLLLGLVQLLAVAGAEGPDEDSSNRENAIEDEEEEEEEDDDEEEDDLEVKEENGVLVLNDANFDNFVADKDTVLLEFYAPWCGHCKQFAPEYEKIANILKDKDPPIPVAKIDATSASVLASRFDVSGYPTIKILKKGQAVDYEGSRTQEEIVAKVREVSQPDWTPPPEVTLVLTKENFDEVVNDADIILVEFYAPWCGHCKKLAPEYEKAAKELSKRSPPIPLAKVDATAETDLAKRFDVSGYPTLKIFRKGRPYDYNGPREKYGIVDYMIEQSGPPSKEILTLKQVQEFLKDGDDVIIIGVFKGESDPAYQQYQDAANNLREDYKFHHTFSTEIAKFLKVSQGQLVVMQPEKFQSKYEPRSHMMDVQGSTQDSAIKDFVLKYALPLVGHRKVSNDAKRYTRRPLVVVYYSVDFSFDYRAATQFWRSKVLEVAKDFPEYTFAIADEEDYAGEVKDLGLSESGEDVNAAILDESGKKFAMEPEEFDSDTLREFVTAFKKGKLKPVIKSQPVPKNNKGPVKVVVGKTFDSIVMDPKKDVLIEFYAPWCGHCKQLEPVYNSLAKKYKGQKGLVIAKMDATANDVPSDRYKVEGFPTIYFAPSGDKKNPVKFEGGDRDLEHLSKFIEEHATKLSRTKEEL
Sequence of UniProt Q8TAE6 (Q8TAE6 whole entry, looked up): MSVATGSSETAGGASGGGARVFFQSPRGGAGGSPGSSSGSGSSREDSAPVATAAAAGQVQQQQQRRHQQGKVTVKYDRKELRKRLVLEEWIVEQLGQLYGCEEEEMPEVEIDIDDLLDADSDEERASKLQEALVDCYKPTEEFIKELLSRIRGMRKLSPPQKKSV
Sequence of UniProt O00764 (O00764 whole entry, looked up): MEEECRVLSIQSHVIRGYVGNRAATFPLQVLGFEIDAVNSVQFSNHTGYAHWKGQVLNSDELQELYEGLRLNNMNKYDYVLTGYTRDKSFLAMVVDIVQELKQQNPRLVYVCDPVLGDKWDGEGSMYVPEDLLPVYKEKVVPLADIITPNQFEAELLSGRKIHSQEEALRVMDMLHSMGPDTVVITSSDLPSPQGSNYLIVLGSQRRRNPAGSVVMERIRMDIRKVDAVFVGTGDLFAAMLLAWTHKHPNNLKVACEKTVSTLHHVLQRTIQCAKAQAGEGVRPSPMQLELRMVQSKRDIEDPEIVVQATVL
Sequence of UniProt P28340 (P28340 whole entry, looked up): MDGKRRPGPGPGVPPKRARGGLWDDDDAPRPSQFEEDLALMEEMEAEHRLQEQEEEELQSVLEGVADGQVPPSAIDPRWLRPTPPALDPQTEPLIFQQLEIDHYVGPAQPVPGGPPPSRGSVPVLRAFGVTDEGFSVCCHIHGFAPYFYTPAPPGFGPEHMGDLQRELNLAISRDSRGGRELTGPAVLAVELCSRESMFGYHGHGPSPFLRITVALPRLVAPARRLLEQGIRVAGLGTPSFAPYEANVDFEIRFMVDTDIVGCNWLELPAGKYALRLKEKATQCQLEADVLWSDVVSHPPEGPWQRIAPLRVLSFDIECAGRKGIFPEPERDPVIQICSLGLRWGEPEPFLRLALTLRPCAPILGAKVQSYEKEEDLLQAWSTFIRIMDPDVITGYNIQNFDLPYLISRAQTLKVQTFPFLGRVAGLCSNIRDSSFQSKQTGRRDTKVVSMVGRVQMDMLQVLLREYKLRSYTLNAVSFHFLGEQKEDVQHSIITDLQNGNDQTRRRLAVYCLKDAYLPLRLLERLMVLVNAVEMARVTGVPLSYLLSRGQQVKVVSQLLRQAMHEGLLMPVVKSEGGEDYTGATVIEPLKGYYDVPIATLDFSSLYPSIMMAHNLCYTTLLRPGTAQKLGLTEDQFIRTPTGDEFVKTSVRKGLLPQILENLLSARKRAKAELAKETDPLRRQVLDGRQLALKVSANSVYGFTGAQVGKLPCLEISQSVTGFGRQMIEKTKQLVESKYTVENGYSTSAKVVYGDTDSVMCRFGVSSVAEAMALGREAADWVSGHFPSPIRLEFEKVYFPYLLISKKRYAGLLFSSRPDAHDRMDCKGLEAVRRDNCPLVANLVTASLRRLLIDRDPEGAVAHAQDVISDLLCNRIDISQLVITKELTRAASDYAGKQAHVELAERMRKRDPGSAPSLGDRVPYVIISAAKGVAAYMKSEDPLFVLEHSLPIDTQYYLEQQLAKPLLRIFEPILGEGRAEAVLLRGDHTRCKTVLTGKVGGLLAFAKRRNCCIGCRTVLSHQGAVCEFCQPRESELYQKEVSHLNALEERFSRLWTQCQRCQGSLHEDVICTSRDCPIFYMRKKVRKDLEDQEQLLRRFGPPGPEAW
Sequence of UniProt P54278 (P54278 whole entry, looked up): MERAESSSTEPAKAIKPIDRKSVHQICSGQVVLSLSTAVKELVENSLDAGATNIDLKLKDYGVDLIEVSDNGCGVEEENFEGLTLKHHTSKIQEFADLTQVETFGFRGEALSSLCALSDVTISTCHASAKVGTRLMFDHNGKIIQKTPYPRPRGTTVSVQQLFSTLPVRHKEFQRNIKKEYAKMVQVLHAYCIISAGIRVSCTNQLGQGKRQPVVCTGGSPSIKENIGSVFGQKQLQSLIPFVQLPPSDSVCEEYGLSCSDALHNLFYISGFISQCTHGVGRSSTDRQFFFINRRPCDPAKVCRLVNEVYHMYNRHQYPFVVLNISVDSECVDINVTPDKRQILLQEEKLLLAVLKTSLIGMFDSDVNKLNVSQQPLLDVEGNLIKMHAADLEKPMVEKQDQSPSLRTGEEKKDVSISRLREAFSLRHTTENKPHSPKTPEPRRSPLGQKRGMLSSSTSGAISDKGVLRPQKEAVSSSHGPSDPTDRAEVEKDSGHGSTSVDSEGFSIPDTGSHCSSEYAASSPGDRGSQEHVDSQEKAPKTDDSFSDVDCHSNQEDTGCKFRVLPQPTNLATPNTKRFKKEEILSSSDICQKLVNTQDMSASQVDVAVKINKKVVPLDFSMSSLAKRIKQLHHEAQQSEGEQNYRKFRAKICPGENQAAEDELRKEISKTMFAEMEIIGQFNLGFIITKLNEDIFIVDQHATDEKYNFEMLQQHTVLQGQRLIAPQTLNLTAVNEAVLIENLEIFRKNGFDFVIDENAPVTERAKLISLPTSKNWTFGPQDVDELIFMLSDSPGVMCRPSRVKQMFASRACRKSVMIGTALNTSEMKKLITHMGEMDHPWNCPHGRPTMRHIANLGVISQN
Sequence of UniProt P48147 (P48147 whole entry, looked up): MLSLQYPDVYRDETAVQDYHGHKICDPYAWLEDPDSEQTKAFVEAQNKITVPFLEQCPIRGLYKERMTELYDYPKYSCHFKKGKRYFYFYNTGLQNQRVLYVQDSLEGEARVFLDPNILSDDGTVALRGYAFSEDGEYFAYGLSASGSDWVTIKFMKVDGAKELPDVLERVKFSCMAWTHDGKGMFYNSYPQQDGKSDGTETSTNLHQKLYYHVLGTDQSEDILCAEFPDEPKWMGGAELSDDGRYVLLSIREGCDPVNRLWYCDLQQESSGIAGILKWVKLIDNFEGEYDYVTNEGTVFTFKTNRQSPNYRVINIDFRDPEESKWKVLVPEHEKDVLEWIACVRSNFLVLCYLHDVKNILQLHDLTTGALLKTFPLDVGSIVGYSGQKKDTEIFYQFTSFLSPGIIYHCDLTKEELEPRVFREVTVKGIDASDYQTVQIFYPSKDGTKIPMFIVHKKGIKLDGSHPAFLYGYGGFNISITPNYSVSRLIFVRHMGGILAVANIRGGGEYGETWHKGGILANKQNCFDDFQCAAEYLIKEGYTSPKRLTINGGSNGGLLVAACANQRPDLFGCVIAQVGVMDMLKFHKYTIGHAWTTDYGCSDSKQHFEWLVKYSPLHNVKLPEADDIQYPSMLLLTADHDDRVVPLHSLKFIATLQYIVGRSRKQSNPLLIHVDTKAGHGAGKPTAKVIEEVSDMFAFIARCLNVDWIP
Sequence of UniProt Q93100 (Q93100 whole entry, looked up): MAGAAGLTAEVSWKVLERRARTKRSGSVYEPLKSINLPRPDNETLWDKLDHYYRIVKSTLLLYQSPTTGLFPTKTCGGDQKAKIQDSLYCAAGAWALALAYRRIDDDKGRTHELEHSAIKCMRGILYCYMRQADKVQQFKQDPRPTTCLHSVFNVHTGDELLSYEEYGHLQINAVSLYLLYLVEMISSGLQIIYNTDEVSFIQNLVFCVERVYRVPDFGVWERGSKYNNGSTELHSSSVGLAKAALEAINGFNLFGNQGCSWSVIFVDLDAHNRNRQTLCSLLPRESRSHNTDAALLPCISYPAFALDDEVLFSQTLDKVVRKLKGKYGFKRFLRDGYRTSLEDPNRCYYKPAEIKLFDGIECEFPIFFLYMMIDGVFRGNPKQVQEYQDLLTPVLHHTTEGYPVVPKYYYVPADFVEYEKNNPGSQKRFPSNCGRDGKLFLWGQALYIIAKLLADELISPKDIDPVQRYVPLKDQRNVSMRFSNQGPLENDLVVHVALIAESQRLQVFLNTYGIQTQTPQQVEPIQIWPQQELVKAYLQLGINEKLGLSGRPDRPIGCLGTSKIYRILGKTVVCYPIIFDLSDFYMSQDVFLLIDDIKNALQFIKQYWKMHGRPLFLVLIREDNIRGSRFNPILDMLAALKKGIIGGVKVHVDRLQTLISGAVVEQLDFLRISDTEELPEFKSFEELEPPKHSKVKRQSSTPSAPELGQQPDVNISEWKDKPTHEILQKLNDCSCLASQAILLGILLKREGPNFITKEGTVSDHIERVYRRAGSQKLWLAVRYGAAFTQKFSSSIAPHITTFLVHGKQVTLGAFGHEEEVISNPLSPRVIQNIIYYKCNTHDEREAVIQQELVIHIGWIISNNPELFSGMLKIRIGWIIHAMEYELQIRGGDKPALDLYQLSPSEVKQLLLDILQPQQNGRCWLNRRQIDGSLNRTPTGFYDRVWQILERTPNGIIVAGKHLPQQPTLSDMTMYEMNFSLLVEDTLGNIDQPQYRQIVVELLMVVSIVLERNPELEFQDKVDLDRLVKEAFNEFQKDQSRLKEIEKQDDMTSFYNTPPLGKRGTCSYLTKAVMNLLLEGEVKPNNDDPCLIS
Sequence of UniProt Q9H0N5 (Q9H0N5 whole entry, looked up): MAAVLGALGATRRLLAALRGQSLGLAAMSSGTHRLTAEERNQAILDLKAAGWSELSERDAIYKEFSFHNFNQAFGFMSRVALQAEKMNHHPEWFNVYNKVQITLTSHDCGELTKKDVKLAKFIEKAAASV

Row | Target | log2 fold change (vemurafenib) | log2 fold change [1] | log2 fold change (barasertib) | log2 fold change [2] | log2 fold change (volasertib) | log2 fold change [3] | log2 fold change [4] | log2 fold change [5] | log2 fold change (saracatinib) | log2 fold change (sotrastaurin)
1 | PWP1 (UniProt Q13610) | -0.09 | 0.019 | 0.012 | -0.032 | -0.004 | -0.023 | 0.62 (active) | -0.039 | 0.01 | -0.021
2 | PPP4R2 (UniProt Q9NY27) | -0.033 | 0.026 | -0.041 | 0.057 | -0.014 | -0.042 | 0.21 | 0.028 | -0.007 | 0.006
3 | PRKCB isoform 2 (UniProt P05771) | 0.045 | -0.024 | -0.017 | -0.01 | -0.062 | 0.002 | 0.073 | -0.077 | -0.023 | 0.505 (active)
4 | PFKFB4 (UniProt Q16877) | 0.021 | 0.005 | 0.087 | 0.015 | -0.068 | -0.011 | 0.014 | 0.007 | 0.077 | 0.043
5 | PUF60 (UniProt Q9UHX1) | 0.002 | 0.015 | -0.005 | 0.002 | 0.003 | -0.015 | 0.116 | -0.018 | 0 | -0.02
6 | PTGES2 (UniProt Q9H7Z7) | 0.547 (active) | 0.06 | -0.107 | -0.108 | 0.159 | -0.053 | -0.003 | -0.18 | -0.029 | 0.058
7 | PDIA4 (UniProt P13667) | -0.007 | -0.02 | -0.028 | 0.017 | 0.012 | -0.008 | 0.036 | -0.045 | 0.012 | 0
8 | PPME1 isoform 4 (UniProt Q9Y570) | 0.005 | 0.003 | -0.045 | -0.006 | 0.016 | 0.028 | -0.015 | 0.008 | -0.01 | -0.008
9 | PMS2 (UniProt P54278) | -0.015 | -0.028 | 0.033 | -0.072 | -0.147 | 0.101 | -0.02 | 0.012 | -0.004 | 0.001
10 | PRKD2 isoform 3 (UniProt Q9BZL6) | 0.041 | -0.048 | 0.034 | -0.358 (active) | -0.131 | 0.097 | 0.038 | -0.07 | 0 | 0.085
11 | PDXK (UniProt O00764) | 0.005 | -0.001 | -0.014 | 0.329 (active) | 0.025 | -0.004 | -0.134 | 0.156 | -0.023 | -0.016
12 | PCBP3 (UniProt P57721) | 0.021 | -0.007 | -0.007 | -0.003 | 0.006 | -0.011 | -0.062 | 0.032 | 0.014 | -0.047
13 | PPP1R14C (UniProt Q8TAE6) | -0.183 | 0.008 | 0.002 | -0.084 | 0.037 | 0.072 | -0.217 | 0.017 | -0.022 | –
14 | PICALM (UniProt H0YEH1) | 0.05 | -0.094 | -0.018 | -0.008 | -0.011 | -0.014 | -0.54 (active) | 0.248 | 0.056 | 0.126
15 | PDPK1 (UniProt O15530) | -0.03 | -0.002 | -0.027 | -0.06 | -0.047 | 0.012 | 0.041 | -0.017 | -0.025 | 0.133
16 | PHKB isoform 3 (UniProt Q93100) | -0.043 | -0.007 | 0.04 | 0.022 | -0.034 | 0.009 | -0.146 | 0.138 | 0.019 | -0.014
17 | PLIN2 (UniProt Q99541) | 0.014 | -0.01 | 0.073 | 0.033 | 0.003 | 0.048 | 0.033 | -0.181 | 0.019 | 0.007
18 | PWP2 (UniProt Q15269) | 0.033 | 0.045 | 0.044 | 0.006 | -0.013 | 0.018 | 0.015 | -0.038 | 0.015 | 0.052
19 | PPCDC (UniProt Q96CD2) | 0.1 | 0.003 | 0.066 | 0.047 | 0.006 | 0.008 | -0.342 | 0.165 | 0.018 | 0.038
20 | PPIE (UniProt Q9UNP9) | 0.026 | -0.043 | -0.042 | 0.044 | 0.018 | -0.003 | -0.25 (active) | 0.143 | -0.01 | 0.067
21 | PPP2R3C (UniProt Q969Q6) | -0.081 | -0.094 | 0.094 | -0.244 | 0 | 0.071 | -0.392 (active) | 0.115 | 0.04 | –
22 | PHKA2 (UniProt P46019) | -0.065 | 0.053 | 0.072 | 0.059 | 0.021 | 0.024 | 0.009 | -0.084 | 0.002 | -0.058
23 | PFKFB2 (UniProt O60825) | -0.011 | 0.011 | 0.008 | 0.004 | -0.025 | 0.015 | -0.021 | -0.029 | 0.012 | 0.002
24 | PREP (UniProt P48147) | 0.028 | 0.011 | -0.003 | -0.025 | -0.025 | 0.023 | 0.008 | -0.013 | 0.005 | 0.001
25 | POLD1 (UniProt P28340) | 0.01 | 0.053 | -0.011 | -0.021 | -0.005 | 0.035 | 0.028 | -0.043 | 0.01 | 0.015
26 | PCBD2 (UniProt Q9H0N5) | 0.004 | -0.017 | 0.013 | 0.018 | 0.016 | 0.031 | -0.237 | 0.11 | -0.05 | 0.055
27 | PRKCSH isoform 2 (UniProt P14314) | 0.007 | -0.053 | -0.159 | 0.03 | -0.052 | -0.101 | -1.03 (active) | 0.326 | 0.022 | 0.199
28 | POLR2B (UniProt P30876) | 0.021 | -0.004 | 0.039 | -0.049 | -0.074 | 0.01 | -0.029 | 0.017 | 0.016 | 0.024
29 | POC5 (UniProt Q8NA72) | -0.062 | -0.049 | 0.014 | 0.17 | 0 | -0.045 | 0.021 | -0.011 | -0.087 | -0.046
30 | PICALM (UniProt Q13492) | -0.004 | -0.004 | 0.037 | 0.04 | 0.014 | 0.004 | 0.098 | -0.021 | 0.009 | -0.061
